Assay results reported in the supplement of paper PMC12636033.
± gives the standard deviation of the averaged measurements. In all, about 33,000 sequences were measured (“E-score (rank enrichment, -0.5 to 0.5)”: median about -0.0075, highest 2% from about 0.23 on). Only a selection was taken, and the highest values are over-represented in it overall.

tested on: WT Max(13-93) synthetic (M65Nle); test: PBM 8-mer E-score (E-score (rank enrichment, -0.5 to 0.5)); higher = stronger preferential binding
Protocol: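 Protein binding microarray (universal PBM chip covering all 10-mers in fixed probe flanks) with chemically synthesized human Max(13-93) bHLH-LZ analogs (not full-length Max) bearing noncanonical residues (hArg, Tha, Aib, Nle at 65) and aromatic Cys staples. Read-out per 8-mer (and its reverse complement): E-score (rank-based enrichment, -0.5 to 0.5) and Z-score of median probe intensity.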

Sequence | PBM 8-mer E-score
AATATATT | 0.197 ± 0.047
ACGCCAGT | -0.159 ± 0.098
AATGGGAA | 0.0482 ± 0.059
CACATACA | 0.00143 ± 0.16
AGCACAGC | -0.163 ± 0.16
AAAATTTT | 0.273 ± 0.034
AATTTAGC | 0.121 ± 0.065
ATTCCGGC | -0.2339 ± 0.0017
CCACCTGG | 0.0162 ± 0.071
CAGCATGA | 0.128 ± 0.022
AAGATACA | 0.258 ± 0.015
AAATACGT | 0.152 ± 0.043
CATGCCCA | 0.00676 ± 0.079
GAATCACA | -0.023 ± 0.11
AAAACATA | 0.0863 ± 0.034
CCCATGTA | 0.0146 ± 0.049
CATATTAA | 0.306 ± 0.014
ATTAGACG | 0.136 ± 0.028
ATCATATA | 0.204 ± 0.012
ATAATCAG | 0.256 ± 0.14
GAACACTC | -0.0859 ± 0.0037
AGTTATTG | 0.127 ± 0.066
CCGTTTAC | 0.0331 ± 0.077
AAAAATGA | 0.2619 ± 0.0016
GAAAACAC | 0.0469 ± 0.11

Sequence | PBM 8-mer E-score
AACGTGCG | 0.188 ± 0.037
GTCGAAAC | 0.079 ± 0.031
CCGTGAAA | -0.0191 ± 0.012
AAAATATG | 0.21 ± 0.0022
ATTGATTA | 0.0358 ± 0.11
CTTTCCTA | 0.0286 ± 0.077
GCCCCGAC | -0.0997 ± 0.092
AGGTGTTC | 0.0938 ± 0.013
ATGTTTTA | 0.102 ± 0.043
CACATAAA | 0.106 ± 0.099
CGCCGTTC | -0.101 ± 0.024
GGTGTGTA | 0.0087 ± 0.0056
GGTCGGAA | -0.0727 ± 0.14
ATATGATA | 0.302 ± 0.013
CATACATA | 0.17 ± 0.086
ACGGGGAG | 0.0661 ± 0.065
AGCACATC | 0.0162 ± 0.041
CTATGACA | 0.0275 ± 0.077
ATGATAAA | 0.181 ± 0.084
TAAGGTAA | 0.156 ± 0.086
AAATGTAC | 0.268 ± 0.026
GATACAGC | 0.0628 ± 0.015
GATCCACC | -0.171 ± 0.058
AATGAATC | -0.141 ± 0.014
AAAACGGC | 0.251 ± 0.16

Sequence | PBM 8-mer E-score
ATAAATAC | 0.295 ± 0.022
GTATGTAA | 0.288 ± 0.0084
AACATACT | 0.0867 ± 0.12
CCGTGGAG | -0.163 ± 0.06
AATATTAA | 0.263 ± 0.014
ATTTTCAC | -0.017 ± 0.0034
GTGGTTTA | 0.179 ± 0.053
ACACGTGT | 0.487 ± 0.002
ACCACGTA | 0.0522 ± 0.0021
GACTTCTA | -0.0184 ± 0.13
AACGCGGA | -0.0101 ± 0.013
CAGTGAAC | 0.0267 ± 0.035
ATCACACC | 0.0527 ± 0.072
ATTAAACA | 0.095 ± 0.031
GATCTTAA | 0.0118 ± 0.0058
ACACATGT | 0.359 ± 0.025
ATGTGTAA | 0.236 ± 0.0034
CGGGAAAC | -0.106 ± 0.079
GATGGTTA | 0.0493 ± 0.12
AGTAGCGC | -0.0656 ± 0.04
CGCGTGCC | 0.124 ± 0.062
ATGACAGG | 0.0387 ± 0.051
GTTTAAAC | 0.254 ± 0.0084
AATCATTA | 0.223 ± 0.072
GCAAAGGA | 0.00898 ± 0.011

Sequence | PBM 8-mer E-score
CTTACTCA | 0.0397 ± 0.06
GCGTGGTA | 0.215 ± 0.12
CATGCGTA | 0.346 ± 0.038
AGGGCTAT | -0.0385 ± 0.038
TACGTAAA | 0.233 ± 0.068
GATATTAC | 0.237 ± 0.02
CTGATTAA | 0.192 ± 0.081
GAAAAGGC | 0.253 ± 0.15
GTGCTTGA | -0.0248 ± 0.16
GCGTGTCC | 0.127 ± 0.037
GCCTACAC | -0.0291 ± 0.029
TGTACGAA | 0.0875 ± 0.095
CCACGAGC | -0.0509 ± 0.015
CTATATCC | 0.135 ± 0.012
ATGAATGA | 0.126 ± 0.034
CTTTTTCA | 0.144 ± 0.055
AGTAGTTC | -0.116 ± 0.027
AACGTGAG | 0.132 ± 0.048
ACACACAT | 0.208 ± 0.024
ATATGATG | 0.19 ± 0.03
CCAAAACC | 0.0915 ± 0.13
CCTCCCCA | 0.258 ± 0.065
ACATCACA | 0.237 ± 0.015
GTTAATTA | 0.13 ± 0.14
AATGCAAA | 0.143 ± 0.091

Sequence | PBM 8-mer E-score
GTATGAAA | 0.222 ± 0.033
GTGGACAA | 0.236 ± 0.0099
CGCTGCAG | -0.19 ± 0.18
CCCGTGCG | 0.00827 ± 0.054
CTCGGCTC | -0.235 ± 0.028
CACGCGCC | 0.238 ± 0.013
GACACCGC | -0.206 ± 0.08
GGAAAAGA | 0.0579 ± 0.031
CACATACG | 0.0417 ± 0.11
ACTGTCCT | -0.0581 ± 0.038
ACCTCGAT | -0.1167 ± 0.00076
ACACCGCA | -0.148 ± 0.046
ATAGTCTC | 0.0149 ± 0.021
CGGAACAC | -0.0883 ± 0.0097
GAGATCAA | 0.0454 ± 0.094
AACATAAA | 0.225 ± 0.066
CCTACTGC | -0.0303 ± 0.015
CTTCGCTC | -0.143 ± 0.067
AATCACGA | 0.0321 ± 0.13
CAGTATCG | -0.0719 ± 0.0012
ACAACACA | 0.23 ± 0.091
AGTGGAAA | 0.164 ± 0.094
ACATATCG | 0.0595 ± 0.028
TAAATATA | 0.253 ± 0.0074
ATTCAACC | -0.0085 ± 0.021

Sequence | PBM 8-mer E-score
ACTACACG | 0.139 ± 0.041
ACCCCGCG | -0.0797 ± 0.15
ATCCACAG | 0.0193 ± 0.067
CAACTACG | -0.0136 ± 0.15
ACATGAAG | 0.0102 ± 0.026
GTTTCCTA | 0.257 ± 0.11
AGCGACAT | 0.113 ± 0.056
ACAAAGAT | 0.0862 ± 0.049
CATTGTAA | 0.134 ± 0.067
ATCAACAT | 0.24 ± 0.013
AAAATTTG | 0.027 ± 0.066
CGTGGAAG | 0.176 ± 0.0075
CGTTCTGC | -0.108 ± 0.038
AGGAGCAT | 0.00459 ± 0.16
AGGAGGAC | -0.0293 ± 0.04
CGTGTAAC | 0.276 ± 0.013
AACACATG | 0.368 ± 0.0069
CCCAATGA | 0.0385 ± 0.031
CACATGTG | 0.435 ± 0.007
AGGAGCAA | -0.034 ± 0.032
GATGTTGA | 0.0902 ± 0.11
GTATATAA | 0.102 ± 0.091
CATGGTCG | 0.219 ± 0.039
CCATGGTA | 0.0299 ± 0.078
ATCATTAG | 0.209 ± 0.02

Sequence | PBM 8-mer E-score
GACGAATA | 0.17 ± 0.011
GATGCATA | 0.0327 ± 0.027
CACGCGGG | 0.224 ± 0.044
ATAGAGAT | 0.0666 ± 0.018
AGGCCAAA | -0.0704 ± 0.025
ACCGAAGC | -0.0719 ± 0.043
GCCCGCCC | 0.0723 ± 0.054
CATTATCG | -0.0926 ± 0.0027
ATAAATTA | 0.324 ± 0.038
TGGACGAA | 0.138 ± 0.011
ATGTAATA | 0.25 ± 0.011
CGCCTCGA | -0.0745 ± 0.097
CTATAAAA | 0.0799 ± 0.029
ACGCACAA | 0.0902 ± 0.052
AATCATGG | 0.0882 ± 0.19
ATAAAGCA | 0.264 ± 0.046
AATCACGT | 0.399 ± 0.04
CGGCATGC | 0.124 ± 0.05
AAGCAGGC | -0.0736 ± 0.011
TGCACACA | 0.0593 ± 0.099
GGGAGATA | 0.0313 ± 0.14
AAGCGTTG | -0.0943 ± 0.073
GTGTCTGA | 0.00783 ± 0.11
ACATTATA | 0.158 ± 0.0021
